# Experimental data from PubChem BioAssay (NCI).
# The panel holds about 79,000 compounds, 15% with a hit somewhere; the sample as a whole holds those more often. A number with no mark means an inactive call. Activity calls are given as the source filed them. Rule as the data show it: active = growth inhibition above about 70%; inactive = the rest.
# Experiments:
# [1] = NCI Yeast Anticancer Drug Screen. Data for the rad50 strain (AID 155);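 also: 0% = growth of vehicle-only cultures of the same strain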; conditions: S. cerevisiae rad50 strain growth inhibition; at 50.0 µM; active compounds read high
# Summary of the method: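 A DNA repair-deficient yeast mutant serves as the test organism; compound-induced growth inhibition is calculated against vehicle-treated cells.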
# [2] = NCI Yeast Anticancer Drug Screen. Data for the mec2-1 strain (AID 157); conditions: S. cerevisiae mec2-1 strain, at 50.0 µM, active compounds read high
# Summary of the method: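 Vehicle-treated cultures served as reference for growth inhibition of compound-exposed mec2-1 yeast.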
# [3] = NCI Yeast Anticancer Drug Screen. Data for the sgs1 mgt1 strain (AID 161);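 also: 0% = growth of cultures given vehicle only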; conditions: S. cerevisiae sgs1 mgt1 strain, at 50.0 µM, active compounds read high
# Summary of the method: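 Genetically altered yeast, compound exposure, growth inhibition relative to vehicle.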
# [4] = NCI Yeast Anticancer Drug Screen. Data for the cln2 rad14 strain (AID 165);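 also: 0% = growth equal to vehicle treated cultures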; conditions: S. cerevisiae cln2 rad14 strain, at 50.0 µM, active compounds read high
# Summary of the method: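 Each compound was tested on cln2 rad14 yeast. Inhibition of growth was calculated against vehicle-exposed controls.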
# [5] = NCI Yeast Anticancer Drug Screen. Data for the bub3 strain (AID 167); conditions: S. cerevisiae bub3 mutant strain, at 50.0 µM, active compounds read high
# Summary of the method: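 Inhibition values come from growth of compound-treated mutant yeast normalised to vehicle-treated controls.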
# [6] = NCI Yeast Anticancer Drug Screen. Data for the mlh1 rad18 strain (AID 175); conditions: S. cerevisiae mlh1 rad18 strain growth inhibition; at 50.0 µM; active compounds read high
# Summary of the method: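 Vehicle-treated cultures served as the reference for growth inhibition in a yeast strain carrying DNA damage repair alterations exposed to each compound.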
Compound,growth inhibition [1],growth inhibition [2],growth inhibition [3] [%],growth inhibition [4],growth inhibition [5],growth inhibition [6]
O=S(=O)(c1ccccc1)N1CCN(S(=O)(=O)c2ccccc2)c2ccccc21,58.9%,23.9%,-3.75,3.9%,43.6%,53.9%
COC(=O)C(C(=O)C(=O)Nc1nc2ccc([N+](=O)[O-])cc2s1)c1nc2ccc(Cl)cc2[nH]c1=O (stereo not drawn),10.3%,17.5%,21.4,26.8%,15%,-3.1%
COc1ccccc1/C=C/C(=O)c1ccccc(=O)c1O,-9%,-5.05%,-4.35,-23.4%,-1.05%,-11.2%
Cc1ccc(C)c(C2NC(=O)c3ccccc3N2)c1 (stereo not drawn),-15.8%,-9.25%,-44.8,-30.2%,-52.2%,-19.8%
Cc1cc(C)c(S(=O)(=O)Nc2ccccc2F)c(C)c1,40.1%,30.7%,62.9,7.3%,29.4%,56.9%
CC1OC(C)(c2ccc(Cl)cc2)OCC1(C)C (stereo not drawn),-2.45%,-1.15%,2.5,-26.6%,17.8%,16.9%
CCc1cccc(CC)c1Nc1nc(C)nc2c1cnn2C,-3.55%,-1.85%,5.55,-40.1%,5.35%,3.95%
COC1OC(COCc2ccccc2)C(OCc2ccccc2)C(OC)C1O (stereo not drawn),-37.6%,-3%,5.6,-40.9%,-2.3%,-17.6%
CC(=O)c1cc2c(cc1C)C(C)(C)CCC2,8.45%,14.2%,3.1,-47.7%,-16.4%,13.1%
N#C/C(=C/n1c(=S)sc2ccccc21)c1nc2ccccc2s1,11.8%,14.7%,49.6,24.9%,23.4%,30.8%
CCOc1ccc(OCC)c(NC(C)=O)c1,-1.95%,4.05%,3.95,5.5%,13.8%,-3.6%
O=c1cc(S(=O)(=O)Cc2ccccc2)[nH]c(=O)[nH]1,43%,6.75%,0.2,-43.6%,8.35%,31.2%
O=c1c2cc(S(=O)(=O)Nc3ccccc3Cl)ccc2ncn1NS(=O)(=O)c1ccc(Br)cc1,35.2%,1.8%,31.9,-0.4%,19.5%,23.9%
O=C(OCC(OC(=O)c1ccccc1)C(OC(=O)c1ccccc1)C(OC(=O)c1ccccc1)c1nn[nH]n1)c1ccccc1 (stereo not drawn),73% (active),88.4% (active),59.4,86.9% (active),85.2% (active),80.5% (active)
C[n+]1ccccc1/C=C/c1cccc([N+](=O)[O-])c1,-17.6%,-2.7%,-1.3,-28.8%,7.8%,1.9%
COc1ccc(N2C(=O)[C@@H]3[C@H](C2=O)c2[nH]c4ccccc4c2C2CCC(C(C)(C)C)C[C@@H]23)cc1 (stereo partly drawn),29.6%,4.1%,12.3,31.4%,6.2%,7.85%
O=C1NC(=O)C(F)(F)C1(F)F,4.9%,7.3%,-6.45,-1.1%,0.25%,4.35%
O=P(CCCCCCCCCCP(=O)(c1ccccc1)c1ccccc1)(c1ccccc1)c1ccccc1,-11%,2.6%,23.5,9.55%,2.3%,29.5%
C=C1CCC23CC(CC[C@@H]2[C@@]12C[C@@H](c1ccoc1)OC2=O)OC3=O (stereo partly drawn),2.6%,-12.6%,-8.6,-5.1%,5.35%,1.8%

Compound,growth inhibition [1],growth inhibition [2],growth inhibition [3] [%],growth inhibition [4],growth inhibition [5],growth inhibition [6]
N#CCC(=O)Nc1ccccc1,37%,15.7%,5.8,-11.8%,6.25%,26.2%
CCCc1nc(N)[nH]c(=O)c1I,-26%,-9.1%,-15.1,5.3%,7.8%,0.45%
O=C(O)C(CO)(c1ccccc1)c1ccccc1,-3.2%,-3.9%,-8.25,-1.65%,-1.55%,-0.15%
OCCc1ccccc1CCO,-29.6%,-17.8%,-13.2,-16.9%,-5.4%,8.5%
Cc1cc(Cc2ccc(NC(=O)N3CC3)c(C)c2)ccc1NC(=O)N1CC1,-2.95%,-8.25%,-6.8,0.25%,10.8%,-18.9%
Nc1cc2c3c(cccc3c1Br)C(=O)NC2=O,85.2% (active),14.6%,35.5,12.1%,15.3%,15.8%
C=C(C)c1nc(N)nc(-c2cccc(-c3nc(N)nc(C(=C)C)n3)c2)n1,-8.2%,-8.35%,0.2,-67.6%,-11%,-0.8%
O=C1NC(C(=O)O)CC1O (stereo not drawn),4.1%,23.9%,5.05,14.2%,17.9%,17.6%
Cc1onc(-c2ccc(-c3noc(C)c3C(=O)O)cc2)c1C(=O)O,-1.9%,-7.75%,-3.25,-5.4%,-10.4%,11.4%
O=C(NCc1ccccc1)C(c1ccccc1)c1ccccc1,1.85%,4.9%,2.6,5.7%,-9.1%,0.8%
CO/C(Cc1cc(O)cc(O)c1)=N\N,-0.45%,6.3%,1.25,-5.65%,7.85%,-4.1%
CCCc1sc(NC(C)=O)nc1-c1ccccc1,1.2%,5.85%,15.2,29.3%,-9.7%,10.2%
OB(O)c1cccc(B(O)O)c1,-4.2%,-28.7%,-3,-7.45%,-21.9%,-10.1%
CC(C)=CCNc1ncnc2c1ncn2CCC(=O)OC(C)(C)C,-9.75%,-3.2%,-3.7,-15.9%,10.1%,1.55%
Clc1nc(-c2ccccc2)nc2ccccc12,-10.1%,-17.6%,-18.2,-29.6%,-19.8%,-7.25%
O=C(O)C1Cc2c([nH]c3ccccc23)C=N1 (stereo not drawn),27.9%,11.9%,-2.3,22.2%,16.4%,33.8%
Cc1cc(C)nc(N(C)CCN2CCCCC2)c1,-6.5%,-3.1%,3.4,-25.1%,5.45%,-5.85%
CCOC(=O)c1ccc(NC(=O)c2cccc(Cl)c2)cc1,0.1%,-6.85%,-4.25,-5.45%,9.5%,1.25%
CCn1c(=O)c2c3ccc(OC(C)=O)cc3[nH]c2c2ccc(OC(C)=O)cc21,-17.9%,-30.5%,-10.9,9.35%,4%,-21.6%
